Measurements from article PMC12136788.
Substitutions are numbered along the chain they refer to. Over roughly 24,000 sequences, “enrichment r” has its median near 0.99; the highest 2% begin near 3.7. The sample as a whole holds a higher share of the highest values than the screen did.

T1: UNK ZnF1-3 (human, UniProt Q9C0B0 31-174)
T1 sequence: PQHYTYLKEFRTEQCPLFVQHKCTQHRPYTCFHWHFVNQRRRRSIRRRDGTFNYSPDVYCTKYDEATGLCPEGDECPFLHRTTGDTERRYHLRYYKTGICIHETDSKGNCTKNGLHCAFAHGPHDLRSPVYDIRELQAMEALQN

B1: 53612100_53613521_5214_CDS_ENSG00000086758_ENST00000262854|human|control|control (ssRNA)
RNA: GGGAGUUCUACAGUCCGACGAUCAGAGCGAUCAUCAAACCAGCGCCAGUUGUUGCUGUUGGAUUGCAGGUACUUAGUCAUCUGGGCUCUCCUUUUUGAGGAGAUGGCUGUCUUUUCAUAGAAAUCAAUCAGGAGCAACACUGGCAACAGAGGAUUGAGCAUCA
B2: chr1:163117127:163117128:-_ENSG00000143248_ENST00000313961|hu_hu|motif|central (ssRNA)
RNA: GGGAGUUCUACAGUCCGACGAUCGCAGGGUUAUUAUGGAGGAAAUAACUCACAGGAUGAUUUCAUAGCCUGGCUAAAUUACGGCUUGAUUAACUCCUGAUAAAACUCAGAGCGCACAAAGCGAGGCAGAGAAUCCUUUUCCAUCAACAGAGGAUUGAGCAUCA
B3: chr7:140404665:140404666:+_ENSG00000090266_ENST00000247866|hu_hu|hu_hu_hu_mus_False|28_98 (ssRNA)
RNA: GGGAGUUCUACAGUCCGACGAUCUGCUCCUACUCGUAGGCUGAGUCUACAGUGUCAGUCCUCGUCAUCAGGAGGGAUUCCCAGUUCUUCAUCUGUCCACUGUGAAGGAUCAGGAUAUGAAAAGUGACCCAGCACAGCAUCCGACAACAGAGGAUUGAGCAUCA
B4: chr9:34402745:34402746:-_ENSG00000164970_ENST00000297620|hu_hu|motif|central (ssRNA)
RNA: GGGAGUUCUACAGUCCGACGAUCGGGGACGACCAGCCUUGUUCGGGCCAUGACAUUGUUCUUCUUGGGUUGCUGGUUGACAGGGCGGCCCAUGCUGCCAUUCUUCAGGGAGCCCUUCCGGGCCAGCUCCCGCUGCUUCUCCUCCAACAGAGGAUUGAGCAUCA
B5: chr2:153237265:153237266:-_ENSMUSG00000061411_ENSMUST00000109784|mus_mus|mus_mus_mus_hu_False|1_98 (ssRNA)
RNA: GGGAGUUCUACAGUCCGACGAUCAAAAAAAAAAAAAGAAAAGUGUCCUUGUGCCCAAAGUCUCAGGUGCUUGGAGUGUGGCUAGAAACAGCUCUUUUGGAUCCCACCUCUUUCAAAAACAAAAUGUACCAACUGGUAGGCAGGCAACAGAGGAUUGAGCAUCA
B6: chr2:153237265:153237266:-_ENSMUSG00000061411_ENSMUST00000109784|mus_mus|mus_mus_mus_hu_False|98_98 (ssRNA)
RNA: B5 RNA with A137G, G138A, C140G, A141C, G142A
B7: chr2:153237265:153237266:-_ENSMUSG00000061411_ENSMUST00000109784|mus_mus|mus_mus_mus_hu_False|1_108 (ssRNA)
RNA: B5 RNA with A32G, G37A
B8: chr11:86532819:86532820:-_ENSMUSG00000047126_ENSMUST00000103186|perfect_dup|FALSE|FALSE (ssRNA)
RNA: GGGAGUUCUACAGUCCGACGAUCCAUGGCUCUGAGACAUUCUAGGGAGUCUUCUACUGAUAAGGAACCAAAGUAGUUGACUAACCACUCAGGGUUAAGAAGAUGGGUGUGAACCACUGCACGUUUUAUAUCAUAUAAAUCAGUCAACAGAGGAUUGAGCAUCA
B9: chr1:39494564:39494565:+_ENSG00000168653_ENST00000372967|hu_hu|hu_hu_hu_mus_True|18_38 (ssRNA)
RNA: GGGAGUUCUACAGUCCGACGAUCAUGCAUUCGCCUCAUCGUUUUGUACCGAAGCAAGCACUCUUCGAAGUCAUCGAACUCUAUCUUGCACUCCUUUUCUGCCCGAGUCCCACCGAUUCCAUGUGCACACUCUAUCCACUCUUUCAACAGAGGAUUGAGCAUCA
B10: chr14:89338683:89338684:+_ENSG00000165533_ENST00000346301|hu_hu|hu_hu_hu_mus_False|48_58 (ssRNA)
RNA: GGGAGUUCUACAGUCCGACGAUCGUGGUUGUUGUGGACCAGGGCCAGCCUGAAGCAUUGGUGGGCCAAGUUUGUAUCUCCUAUUCCCACAGCUACAUGCCCCAGGUUGUACCAGACAUCAGCUGCCUCUUCUUCAUUUUCAGCCAACAGAGGAUUGAGCAUCA
B11: chr11:6247107:6247108:+_ENSMUSG00000020456_ENSMUST00000003461|mus_mus|motif|central (ssRNA)
RNA: GGGAGUUCUACAGUCCGACGAUCAAACAUAGGUUCGUCCAUCUCAUUGUGGCCAUUUCGUCGAUAACACACCAGAUCAACGGCAACAUCCUUGUGGAAGGUGUUUCUCCACUCAGCUGCCACCUUGCAUACAUACAUGACAGCCAACAGAGGAUUGAGCAUCA
B12: chrX:41029285:41029286:+_ENSG00000124486_ENST00000378308|hu_hu|FALSE|FALSE (ssRNA)
RNA: GGGAGUUCUACAGUCCGACGAUCUGUAUGAGACCAUACCUCCAAGUCAUCAACCUGUCUGCCCUGGUUUGGAAAUCGAACUACAAAAGAGAGGUGUUUACCGCGGAAUGCUCUCGACAUAGGGAGAAUUGUUCUUUCCUCAUGCAACAGAGGAUUGAGCAUCA
B13: chr1:39494447:39494448:+_ENSG00000168653_ENST00000372967|hu_mus|hu_hu_hu_mus_False|18_38 (ssRNA)
RNA: GGGAGUUCUACAGUCCGACGAUCGCACCGAGCGGCGUUCUUAUAGGGCUGUUCUGCGCUUAGGAACAUAAAGUGCCGGUCCAGGCUGAUGCCCAGCCUUUUCUGGAUGUCAAGGAAAGGCAUGGCCCUGCAGUGCCCUUGUCACAACAGAGGAUUGAGCAUCA
B14: chr4:56294251:56294252:-_ENSG00000134852_ENST00000309964|hu_hu|FALSE|FALSE (ssRNA)
RNA: GGGAGUUCUACAGUCCGACGAUCAACAUAGCACUGAGGUAUUUUUUAUUUUUAAAAUUGAAGGAAACAAAGUCUGGAUCUAAUUAUUUUUACAUUUACAAAAACUGCUACUGCUUGGCUCUUUUGCUAUAAGUUUAGGUUCUGCAACAGAGGAUUGAGCAUCA
B15: chr1:34870196:34870197:-_ENSMUSG00000037503_ENSMUST00000047534|mus_mus|motif|central (ssRNA)
RNA: GGGAGUUCUACAGUCCGACGAUCUGAGCCCAUCUACUCAUCAGAUUGCAUAAAAAAUUAAAACAGUAUGAAUUUACAUCGGAUUGAACUGGCUUGGGAUGGACAGUCUGCCCGUUCCUUUGUUUUGACACAUAAGUUCCAUGACAACAGAGGAUUGAGCAUCA
B16: 54592465_54592585_3431_3pUTR_ENSMUSG00000005225_ENSMUST00000119706|mouse|control|control (ssRNA)
RNA: GGGAGUUCUACAGUCCGACGAUCUUGCUUGGCUUAAAAUUUUAUUACAAGUGUUUUUAAGAGGCAAGGUCUUGCUAUGUUGUUCAGGUUAAUCUCCAAAUCUUGGGCUCAAAUAAUACUUUACUCUCAUACUUCUGGGUAGCUCAACAGAGGAUUGAGCAUCA
B17: chrX:41000244:41000245:+_ENSG00000124486_ENST00000378308|hu_mus|motif|central (ssRNA)
RNA: GGGAGUUCUACAGUCCGACGAUCUGCUUCUUUCUUCAGCUCUUCAUCAGUUAAGUUUUCUAAAAACUGUGGAACCAUUUCGGUUAUUGGAAGAAAGUACUUUUUCACUGUGUGAAGAGUAAGAAACUCAUAGCACUGUCCAAACAACAGAGGAUUGAGCAUCA
B18: chr1:34870196:34870197:-_ENSMUSG00000037503_ENSMUST00000047534|mus_mus|FALSE|FALSE (ssRNA)
RNA: B15 RNA with G80U, G81A
B19: chr4:56294251:56294252:-_ENSG00000134852_ENST00000309964|hu_hu|motif|central (ssRNA)
RNA: B14 RNA with U80G, A81G
B20: chr4:17845017:17845018:+_ENSG00000109805_ENST00000514176|hu_mus|hu_hu_hu_mus_False|48_58 (ssRNA)
RNA: GGGAGUUCUACAGUCCGACGAUCGCUCUCUUAACUUGUAUCUUCAUUAAGGAACUCUGCAAGGUUAAGUUUACUUUUUCUAGUGCUGCGGUUUUGGGCUCGUCUGGGUAAUCUCAUCUUCAUUUCUGAUGGUGGUUCAUGAUCCAACAGAGGAUUGAGCAUCA
B21: chr6:114281168:114281169:-_ENSG00000196591_ENST00000368632|hu_hu|hu_hu_hu_mus_True|1_18 (ssRNA)
RNA: GGGAGUUCUACAGUCCGACGAUCUUCCAUUUUUCGGUAUAAACCAUAAUUUAGCAGCAAGUUAUGAGUCAUCCGGAUUCUAUGAGGCUUCAUGGGAUGACCCUGGCCAUAAUAAUAAUUUCCAAUAUCACCAUCAUACUAGAACAACAGAGGAUUGAGCAUCA
B22: 83260623_83262902_554_CDS_ENSMUSG00000031715_ENSMUST00000043359|mouse|control|control (ssRNA)
RNA: GGGAGUUCUACAGUCCGACGAUCUUCUUUUUGCUUUCCAGGUGAUCCAUGAUCAAAUACUUCCUCCAUCUCGGUGUCCGCGGGGCCCGAGCCCGCAGCACACGGAGCCGCGGGCGCCGCGCCGCCCUCGGGGCCGCCUUUGUUCAACAGAGGAUUGAGCAUCA

target: T1, UNK ZnF1-3; assay: nsRBNS (natural sequence RNA bind-n-seq); RBNS binding buffer (assumed for nsRBNS): 25 mM Tris pH 7.5, 150 mM KCl, 3 mM MgCl2, 0.01% Triton X-100, 500 ug/ml BSA, 20 U/ml SUPERase-In, 4 C; UNK is unkempt and MSI1 is Musashi-1; names of the RNAs are library labels; protein concentration not given here; high values mean tight binding

| Binder | binding signal |
| --- | --- |
| B1 | 1.05 enrichment R |
| B2 | 1.52 enrichment R |
| B3 | 0.773 enrichment R |
| B4 | 0.859 enrichment R |
| B5 | 4.8 enrichment R |
| B6 | 3.61 enrichment R |
| B7 | 4.2 enrichment R |
| B8 | 1.15 enrichment R |
| B9 | 0.624 enrichment R |
| B10 | 0.726 enrichment R |
| B11 | 0.7 enrichment R |
| B12 | 1.07 enrichment R |
| B13 | 0.685 enrichment R |
| B14 | 4.1 enrichment R |
| B15 | 1.36 enrichment R |
| B16 | 1.3 enrichment R |
| B17 | 0.545 enrichment R |
| B18 | 1.33 enrichment R |
| B19 | 3.76 enrichment R |
| B20 | 0.378 enrichment R |
| B21 | 1 enrichment R |
| B22 | 0.826 enrichment R |
